Laboratory results: paper PMC5540273 (PLoS ONE, 2017)

Tests used:
Details in all cases: concentration: 1 μM, replicates: in singlicate; n = 1
CAMK2G = system: CAMK2G
CAMK4 = system: CAMK4
CAMKK1 = system: CAMKK1
CAMKK2 = system: CAMKK2
CASK = system: CASK
CDC2L1 = system: T1, CDC2L1
T1 construct: gene CDK11B

CDC2L2 = system: CDC2L2
CDC2L5 = system: T2, CDC2L5
T2 construct: gene CDK13

CDK11 = system: T3, CDK11
T3 construct: gene CDK19

CDK2 = system: CDK2

Measured: %Inh
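Note: KINOMEscan kinase panel screen.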

CCC(=O)c1c(-c2ccccc2)c2cc(Cl)ccc2c(=O)n1Cc1ccc(C(=O)O)cc1
0%: CAMK2G | CAMK4 | CAMKK1 | CAMKK2 | CASK | CDC2L1 | CDC2L2 | CDC2L5 | CDK11 | CDK2

CCC(=O)c1c(-c2ccccc2)c2cc(Cl)ccc2c(=O)n1Cc1cc(S(C)(=O)=O)n(CC(N)=O)n1
0%: CAMK2G | CAMK4 | CAMKK1 | CAMKK2 | CASK | CDC2L1 | CDC2L5 | CDK11 | CDK2
6%: CDC2L2

O=C(Nc1ccc2c(c1)OCO2)NC1CCN(c2ccnc(NCc3ccc(F)cc3)n2)CC1 [GSK1379859]
22%: CAMK2G
6%: CDC2L2
25%: CAMKK2
0%: CAMK4 | CAMKK1 | CASK | CDC2L1 | CDC2L5 | CDK2
53%: CDK11
